In the supplement of paper PMC12045047:
Structures can show the parent of a compound that is named as a salt. Unmarked numbers belong to inactive results.

Test system: primary human airway basal cells (HBEC, luciferase-transduced)
Test: proliferation (luciferase bioluminescence) Z score relative to plate mean; higher = more proliferation / more cells, active = 1.96 or more
Conditions: donor: 1; 0.5 µM; library: ENZO Libraries; 4 days
Procedure: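 Primary human bronchial epithelial (airway basal) cells from two donors, lentivirally transduced with pHIV-Luc-ZsGreen, were seeded at 2000 cells/well in 384-well plates in FAD medium with ENZO or Prestwick library compounds and cultured for 4 days. Luciferin was then added and bioluminescence was read as a measure of cell number. Relative light units were converted to Z scores against the plate, and the mean of triplicate wells is reported.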

Row | Structure (SMILES) | proliferation
1 | Cc1ccc(NC(=O)c2cccc(N(C)C)c2)cc1NC(=O)c1ccc(O)cc1 | 0.389
2 | NC(N)=NCCC[C@H](NC(=O)[C@@H]1CCCN1C(=O)[C@H](N)Cc1ccccc1)C(=O)CCl | 0.533
3 | Nc1ccc(CC(CC(=O)O)C(=O)O)cc1 [4-Amino-D L-benzylsuccinic acid] | 0.379
4 | CCOC(=O)c1ccc(OC(=O)CCCCCNC(=N)N)cc1 [Gabexate mesylate] | -0.301
5 | CCN1C(=O)C=CC1=O [N-Ethylmaleimide] | 0.0934
6 | CC[C@H](CO)Nc1nc(NCc2ccccc2)c2ncn(C(C)C)c2n1 [Roscovitine] | -0.00187
7 | O=c1c(-c2ccc(O)cc2)coc2cc(O)ccc12 [Daidzein] | 0.207
8 | N#C/C(=C\c1ccc(O)c(O)c1)C(=O)NCc1ccccc1 | 0.366
9 | CC(C)CCNC(=O)[C@H](CC(C)C)NC(=O)[C@H]1O[C@@H]1C(=O)O | -0.298
10 | CC(C)C(=O)SCCCCCCC(=O)Nc1nc(-c2ccccc2)cs1 | 0.111
11 | CCCCC[C@H](CC(=O)NO)C(=O)N[C@H](C(=O)N1CCC[C@H]1CO)C(C)C [Actinonin] | -0.508
12 | O=Nc1ccc(O)c2ncccc12 | -0.683
13 | C[C@H](CS)C(=O)N1CCC[C@H]1C(=O)O [Captopril] | -0.424
14 | NC(=O)c1cccc(-c2cccc(OC(=O)NC3CCCCC3)c2)c1 | 0.0752
15 | O=Nc1c(-c2c(O)[nH]c3ccccc23)[nH]c2ccccc12 [Indirubin-3'-monooxime] | -0.0926
16 | Oc1c2ccccc2c2c3c(cccc13)N=N2 | 0.134
17 | CSCCC(C=O)NC(=O)C(CC(C)C)NC(=O)[C@H](CC(C)C)NC(C)=O (stereo not given in full) [Calpain Inhibitor II (ALLM)] | 0.241
18 | CO[C@H]1C[C@@H]2CC[C@@H](C)[C@@](O)(O2)C(=O)C(=O)N2CCCC[C@H]2C(=O)O[C@H]([C@H](C)C[C@@H]2CC[C@@H](O)[C@H](OC)C2)CC(=O)[C@H](C)/C=C(\C)[C@@H](O)[C@@H](OC)C(=O)[C@H](C)C[C@H](C)/C=C/C=C/C=C/1C [Rapamycin] | -3.38
19 | NCC1CCC(C(=O)N[C@@H](Cc2ccccc2)C(=O)Nc2ccc(CC(=O)O)cc2)CC1 (stereo not given in full) | 0.228
20 | CC(C(=O)Nc1cccc(/N=C/c2c(O)ccc3ccccc23)c1)c1ccccc1 (stereo not given) [Salermide] | -0.719

Same assay, conditions: donor: 1; 5 µM; library: ENZO Libraries; 4 days

Row | Structure (SMILES) | proliferation
21 | Cc1ccc(NC(=O)c2cccc(N(C)C)c2)cc1NC(=O)c1ccc(O)cc1 | 0.18
22 | NC(N)=NCCC[C@H](NC(=O)[C@@H]1CCCN1C(=O)[C@H](N)Cc1ccccc1)C(=O)CCl | -0.142
23 | Nc1ccc(CC(CC(=O)O)C(=O)O)cc1 [4-Amino-D L-benzylsuccinic acid] | -0.241
24 | CCOC(=O)c1ccc(OC(=O)CCCCCNC(=N)N)cc1 [Gabexate mesylate] | 0.0316
25 | CCN1C(=O)C=CC1=O [N-Ethylmaleimide] | -0.247
26 | CC[C@H](CO)Nc1nc(NCc2ccccc2)c2ncn(C(C)C)c2n1 [Roscovitine] | -0.592
27 | O=c1c(-c2ccc(O)cc2)coc2cc(O)ccc12 [Daidzein] | 1.72
28 | N#C/C(=C\c1ccc(O)c(O)c1)C(=O)NCc1ccccc1 | -0.179
29 | CC(C)CCNC(=O)[C@H](CC(C)C)NC(=O)[C@H]1O[C@@H]1C(=O)O | -0.117
30 | CC(C)C(=O)SCCCCCCC(=O)Nc1nc(-c2ccccc2)cs1 | 0.205
31 | CCCCC[C@H](CC(=O)NO)C(=O)N[C@H](C(=O)N1CCC[C@H]1CO)C(C)C [Actinonin] | -0.446
32 | O=Nc1ccc(O)c2ncccc12 | -1.09
33 | C[C@H](CS)C(=O)N1CCC[C@H]1C(=O)O [Captopril] | -0.0768
34 | NC(=O)c1cccc(-c2cccc(OC(=O)NC3CCCCC3)c2)c1 | 0.55
35 | O=Nc1c(-c2c(O)[nH]c3ccccc23)[nH]c2ccccc12 [Indirubin-3'-monooxime] | 2.48 (active)
36 | Oc1c2ccccc2c2c3c(cccc13)N=N2 | -0.168
37 | CSCCC(C=O)NC(=O)C(CC(C)C)NC(=O)[C@H](CC(C)C)NC(C)=O (stereo not given in full) [Calpain Inhibitor II (ALLM)] | -0.104
38 | CO[C@H]1C[C@@H]2CC[C@@H](C)[C@@](O)(O2)C(=O)C(=O)N2CCCC[C@H]2C(=O)O[C@H]([C@H](C)C[C@@H]2CC[C@@H](O)[C@H](OC)C2)CC(=O)[C@H](C)/C=C(\C)[C@@H](O)[C@@H](OC)C(=O)[C@H](C)C[C@H](C)/C=C/C=C/C=C/1C [Rapamycin] | -1.63
39 | NCC1CCC(C(=O)N[C@@H](Cc2ccccc2)C(=O)Nc2ccc(CC(=O)O)cc2)CC1 (stereo not given in full) | 0.079
40 | CC(C(=O)Nc1cccc(/N=C/c2c(O)ccc3ccccc23)c1)c1ccccc1 (stereo not given) [Salermide] | -0.645
